In PubChem BioAssay AID2315 (National Center for Advancing Translational Sciences (NCATS), 2010):
Out of some 290,000 compounds screened, about 27,000 (9.3%) were called active. What follows is part of a selection rich in actives, with near analogues and random picks from the rest. A number with no mark means an inactive call. Rule as the data show it: active = inhibition mostly above about 28% (no sharp cut-off); inactive = mostly below about 43%.

assay: A qHTS for Small Molecule Inhibitors of Shiga Toxin; settings: Vero cells, Shiga toxin protein synthesis inhibition reporter; at 38.7 µM, hits give high values; also: 0% is about no effect

Row | Structure (SMILES) | inhibition
1 | C#CCOc1ccc(/C=C2/C(=O)ON=C2C)cc1OCC | 13.8%
2 | Cc1ccccc1OCC(=O)Nc1nnc(S(=O)(=O)N2CCCC2)s1 | -10.5%
3 | O=C(Nc1ccc(C2CC2(Cl)Cl)cc1)c1cccc([N+](=O)[O-])c1 (stereo not given) | 76.3% (active)
4 | CSCCC(NS(=O)(=O)c1ccccc1F)C(=O)N1CC=C(c2ccccc2)CC1 (stereo not given) | -9.3%
5 | Oc1ccc(-c2[nH]ncc2-c2nc3ccccc3s2)c(O)c1 | 13.6%
6 | O=C(CSC(=S)N1CCCCC1)c1c(F)cccc1F | 61.7% (active)
7 | C=CCn1c(=O)c(C(=O)Nc2ncccc2O)c(O)c2ccccc21 | 4.1%
8 | CCc1ccc(N(CC(=O)NCc2cccnc2)S(=O)(=O)c2ccccc2)cc1 | 9.02%
9 | COc1cc(-c2cc(C(=O)OCC(=O)Nc3ccc4c(c3)OCO4)c3ccccc3n2)cc(OC)c1OC | 3.34%
10 | CSc1ccc(/C=N\NC(=O)CC(=O)NC(C)C)cc1 | 14.5%
11 | CCOc1nc(-c2ccc(OC)cc2)ccc1-c1noc(-c2cc(OC)c(OC)c(OC)c2)n1 | 11.8%
12 | Cc1ccc(C(=O)Nc2nnc(C3=COCCO3)o2)cc1C | 12.4%
13 | NC(=O)C1CCN(C(=O)CC2C(=O)NCCN2Cc2cccc(Oc3ccccc3)c2)CC1 (stereo not given) | -10.2%
14 | CC1CN/C(=C\C(=O)c2ccc(Br)cc2)C(=O)N1 (stereo not given) | 67.3% (active)
15 | Fc1cc(F)c2nc(Nc3nc4c(F)cccc4s3)sc2c1 | 28.3%
16 | COc1cccc(CN(C)C(=O)CC23CC4CC(CC(C4)C2)C3)c1OC | -11.5%
17 | COc1ccc(/C=N/Nc2ncnc3sc4c(c23)CCCC4)cc1O | 79.2% (active)
18 | CC(=O)Nc1cccc(C(=O)OCN2C(=O)c3ccccc3C2=O)c1 | -7.54%
19 | Cc1ccc(Cl)cc1NC(=O)COC(=O)CC(C)(C)C | -3.98%
20 | Cc1nn(-c2ccccn2)c2c1C(c1ccncc1)C1=C(CC(C)(C)CC1=O)N2 (stereo not given) | -3.23%
21 | Cc1ccsc1C(=O)N[C@@H](C)c1nnc2ccccn12 | -1.3%
22 | COc1cc(OC)cc(C(=O)OCC(=O)Nc2sccc2C(N)=O)c1 | -3.26%
23 | Cc1cnc(NC(=O)CSc2c(Cl)cccc2Cl)s1 | 24.3%
24 | COC(=O)c1ccc(NC(=O)CSc2nncc3ccc(OC)c(OC)c23)cc1 | -11.5%
25 | O=C(O)CC(c1ccccc1F)N1Cc2ccccc2C1=O (stereo not given) | -12%
